High-throughput results (PubChem BioAssay)
An excerpt weighted towards active compounds, which were near 16% of everything screened.
TDP1 cell noCPT = qHTS for Inhibitors of human tyrosyl-DNA phosphodiesterase 1 (TDP1): qHTS in cells in absence of CPT | actives 15% (n = 420,000) | AID 686978, 2013 | DT40 Tdp1-/- hTDP1 cells, no CPT, ATP luminescence, 48 h | Potency, µM (doses to about 46.2 µM), for the others: top-dose activity change, negative = growth inhibition, most hits filed as inhibitors; note: potency is the fitted concentration of half-maximal effect; % is set by controls: 0 for no effect and ±100 for the full control effect; nearly all actives have a fitted effect of over 55% in size
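Growth of hTDP1-complemented DT40 Tdp1-knockout cells is measured by ATP luminescence after at least 48 hr compound exposure at 37 °C, with DMSO substituting for the 20 nM CPT used in the parallel screen.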
TDP1 inh = qHTS Assay for Inhibitors of Tyrosyl-DNA Phosphodiesterase (TDP1); recombinant TDP1, AlphaScreen DNA substrate cleavage; actives 0.28% (n = 350,000); AID 485290, 2010; Potency, µM (doses to about 130 µM), without a hit: at the top dose activity change, negative = inhibition, most hits filed as inhibitors; Tyrosyl-DNA phosphodiesterase 1 (Homo sapiens), Q9NUW8; note: potency is the fitted concentration of half-maximal effect; % is set by controls: 0 for no effect and ±100 for the full control effect; nearly all actives have a fitted effect of over 40% in size
Target sequence (Q9NUW8 whole entry, looked up): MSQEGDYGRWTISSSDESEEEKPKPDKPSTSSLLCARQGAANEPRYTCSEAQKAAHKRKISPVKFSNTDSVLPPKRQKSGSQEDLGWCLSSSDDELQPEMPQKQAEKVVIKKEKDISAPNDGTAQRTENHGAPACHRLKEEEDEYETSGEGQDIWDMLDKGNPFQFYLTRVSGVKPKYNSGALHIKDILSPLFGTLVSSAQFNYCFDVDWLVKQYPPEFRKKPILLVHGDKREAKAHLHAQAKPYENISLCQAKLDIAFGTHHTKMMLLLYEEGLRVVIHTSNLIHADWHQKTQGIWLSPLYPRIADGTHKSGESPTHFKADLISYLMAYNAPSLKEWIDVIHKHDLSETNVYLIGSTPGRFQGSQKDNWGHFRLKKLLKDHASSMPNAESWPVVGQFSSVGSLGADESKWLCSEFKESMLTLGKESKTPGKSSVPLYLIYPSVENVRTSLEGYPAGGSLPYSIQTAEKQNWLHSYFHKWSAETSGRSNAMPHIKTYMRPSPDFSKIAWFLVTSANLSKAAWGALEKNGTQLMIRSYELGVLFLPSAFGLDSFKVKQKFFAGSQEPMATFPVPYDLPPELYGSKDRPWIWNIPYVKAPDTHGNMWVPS
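Compounds were preincubated with Tdp1 (1 nM final) for 15 min at room temperature before substrate (15 nM final) started a 5 min reaction; beads (10 ug/ml final) were then added for 10 min before AlphaScreen detection.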
miR-21 act = qHTS Assay for Modulators of miRNAs and/orActivators of miR-21; HeLa miR-21 FLuc reporter, luciferase, 48 h; Potency, µM (series often up to 38.3 µM), for inactives: top-dose activity change, positive = activation, hits mostly activators; 340,000 tested, under 10 active; AID 2288, 2010;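 note: % of control where 0% means no effect; miR-21 action dims this reporter so a rising signal means less miR-21 action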
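HeLa cells stably expressing CMV-driven firefly luciferase with a downstream miR-21 binding sequence, endogenously expressing miR-21, were treated with titrations (up to about 40uM final) for 48 hours at 37 degree Celsius. Luciferase luminescence was read after lysis.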
uPA generation = qHTS for Inhibitors of Cell Surface uPA Generation; actives 0.31% (n = 330,000); Potency, µM (titrated, usually from 38.3 µM), for the others: top-dose activity change, negative = inhibition, actives largely listed as inhibitors; cell surface uPA generation assay, qHTS; AID 540303, 2011; active = well fitted inhibition curve with a large enough effect; inconclusive = small, poorly fitted or top-dose-only effect; inactive = no such curve, though single readings can be large or run the other way; tested in mouse RAW 264.7 cells; note: potency is the fitted concentration of half-maximal effect; % is set by controls: 0 for no effect and ±100 for the full control effect; nearly all actives have a fitted effect of over 55% in size
TDP1 cell CPT = qHTS for Inhibitors of human tyrosyl-DNA phosphodiesterase 1 (TDP1): qHTS in cells in presence of CPT; chicken DT40 Tdp1-/-;hTDP1 cells + 20 nM CPT, ATP luminescence, 48 h; Potency, µM (doses to about 46.2 µM), for inactives: top-dose activity change, negative = growth inhibition, usual class: inhibitors; actives 12% (n = 420,000); AID 686979, 2013; note: potency is the fitted concentration of half-maximal effect; % is set by controls: 0 for no effect and ±100 for the full control effect; nearly all actives have a fitted effect of over 55% in size
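Chicken DT40 Tdp1-/- cells stably complemented with human TDP1 were seeded at 400 cells/well in medium containing 20 nM camptothecin, exposed to pin-transferred compounds, and grown at 37 °C for at least 48 hr. Viability was read as ATP luminescence.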
* hit, by the source's call; ? = inconclusive; · = no result given; [ ] = remark or other dose. Unless noted, calls come from the whole dose curve; as a rule, active = well fitted curve in the direction sought with a large enough effect; inconclusive = small, poorly fitted or top-dose-only effect, or another doubt; inactive = no such curve, though single readings can be large; an effect the other way counts as inactive or inconclusive.

SMILES	TDP1 cell noCPT	TDP1 inh	miR-21 act	uPA generation	TDP1 cell CPT
Cc1ccc(Cl)cc1N(C)C(=O)c1sc2nc3n(c(=O)c2c1C)CCCC3	16µM*	4%	11%	·	?
Clc1ccc(-c2nnc(-c3ccco3)nc2N2CCCCC2)cc1	21µM*	7%	-7%	0%	21µM*
CSc1ncnc2c1ncn2CCCNCC(c1ccccc1)c1ccccc1	26µM*	·	·	·	?
O=C(NCc1ccc(F)cc1)N1[C@H]2CC[C@@H]1C=C(c1ccc(F)cc1OCc1ccccc1)C2	7.3µM*	·	·	·	?
CC1CCCC(C)N1S(=O)(=O)c1ccc(NC(=O)CNC2CCCC2)cc1 (configuration not stated)	?	·	-4%	-1%	?
CC(C)Oc1cccc(C(=O)Nc2ccc3oc(-c4ccccc4)nc3c2)c1	21µM*	2%	-6%	·	?
COc1ccc(C2/C=C\CN(C(=O)c3ccccc3)CC(=O)N2Cc2ccc(F)cc2)cc1 (configuration not stated)	?	10%	9%	4%	-27%
O=S(=O)(c1cccc(-c2nc3n(n2)Cc2ccccc2-3)c1)N1CCCC1	?	5%	0%	0%	21µM*
CCOC(=O)c1c(NC(C)=O)c2c3c(sc2n1Cc1cccc(Cl)c1)CCCC3	15µM*	5%	-8%	·	?
Cc1ccc(S(=O)(=O)N(C)S(=O)(=O)c2ccc(C)cc2)cc1	-32%	-11%	·	-21%	-22%
COc1ccc(NC(=O)C(c2cccc3ccccc23)n2c(=O)c(-c3ccco3)nc3ccccc32)cc1 (configuration not stated)	-30%	·	·	·	?
COc1ccc([N+](=O)[O-])cc1NC(=O)CSc1ccccc1	?	2%	-9%	-1%	-20%
CCOc1ccccc1NC(=O)CN1C(=O)COc2ccc(S(=O)(=O)NC3CCCC3)cc21	?	4%	-2%	·	26µM*
CC(C)(C)c1ccc(OCCN2CCCC2)cc1	3%	-2%	-5%	2%	-12%
CCNc1c([N+](=O)[O-])c(=O)oc2ccccc12	12%	6%	0%	1%	17%
Cc1cccc(C(=O)NCCNC(=O)c2cnccn2)c1	0%	·	4%	5%	-4%
CCc1ccc(C2=NN(c3ccc(S(N)(=O)=O)cc3)C(c3ccc(F)cc3)C2)cc1 (configuration not stated)	?	0%	?	5%	18µM*
COc1ccc(NC(=O)C2CCN(S(=O)(=O)c3c(C)noc3C)CC2)cc1	3%	1%	-1%	2%	-26%
O=S(=O)(O)c1cc(I)c(O)c2ncccc12	21µM*	-2%	·	·	21µM*
CC(C)(C)NC[C@H](O)COc1cccc2c1C[C@@H](O)[C@@H](O)C2	·	3%[56.1 µM]	·	·	·
N#Cc1ccc(CN(Nc2ccccc2)c2ccccc2)cc1	21µM*	·	·	·	18µM*
COc1ccc(C(C)=O)cc1CSc1nnc(C)s1	-8%	8%	-8%	-4%	-17%
COC(=O)C1=C(C)N(Cc2ccccc2)C(=S)N[C@H]1CCc1ccccc1	·	·	5%	·	·
COc1ccc(-c2cc(C(F)(F)F)n3nc(C(=O)NCC45CC6CC(CC(C6)C4)C5)cc3n2)cc1OC	·	2%	2%	·	·
CC1C(=O)N2CCCc3cc(NC(=O)COc4ccc(Cl)cc4)cc1c32 (configuration not stated)	?	·	·	-1%	?
c1ccc(CNc2ncnc3sccc23)cc1	7.3µM*	1%	17%	-7%	8.2µM*
COc1cccc(-c2nc(SCC(=O)NCC3CCCO3)c(-c3ccc(C)cc3)[nH]2)c1 (configuration not stated)	?	5%	22%	·	?
CN(C)CCn1ccc(O)c(Cc2ccc(Cl)cc2)c1=O	1%	·	-1%	-9%	1%
Cc1ccc(C)c(N2CCN(C(=O)c3cc(S(=O)(=O)N4CCCCCC4)cn3C)CC2)c1	?	4%	7%	·	?
